# Screening data: PubChem BioAssay, Broad Institute
# Tgondii IFNg: blocks Toxoplasma gondii growth in the presence of IFN-gamma; Toxoplasma gondii growth in IFN-gamma-treated host cells; active compounds read low; activity change, negative = inhibition, % (concentration not given with the values); actives 3.8% (n = 69,000); in the data active means activity change below about -70%, passing the limit was not always enough;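 further: host cells are HeLa cells infected with Toxoplasma gondii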
# Starred values were filed as active, the others as inactive; ! = a repeat was not active. Only a selection was taken, and hits are over-represented in it overall.
SMILES,Tgondii IFNg
CN1CCC(c2nnc3ccc(C(=O)NCCc4cccs4)cn23)C1 (configuration not stated),0.8
CCN(CC)c1ncc2c(NCc3ccccc3)nc(SCc3ccccc3)nc2n1,-109.9*
O=C(O)c1cc(C2CC2)nc2ccc(-c3cccc4c3CCNC4)cc12,1.7
O=C1c2ccccc2-c2n[nH]c3cccc1c23,-90.9*!
CS(=O)(=O)c1ccc(C(=O)Nc2ccccc2)cc1,48.7
O=C(NCc1cccs1)c1cc(F)cc2c1OCOC2,84.9
O=C(NCCc1ccncc1)c1cc(Br)ccc1O,-75.8*
O=C(Nc1ccccc1)OCC(CN1CCCCC1)OC(=O)Nc1ccccc1 (configuration not stated),-4.3
COc1ccc(OC)c(-n2c(/C=C/c3ccc4c(c3)OCO4)nc3ccccc3c2=O)c1,19.1
Cc1nn(CC(C)C(=O)N2CCN(CCOC(C)C)CC2)c(C)c1Cl (configuration not stated),-5.2
COCCN1C(=O)CCc2cc(NS(=O)(=O)c3ccccc3)ccc21,-27.2
CC(C)CN1C[C@@H]2[C@@H](C1)C(=O)NC21CCN(C(=O)Nc2ccc(Cl)cc2)CC1,-109.0*
Cc1ccccc1Cn1c(CN2CCC(C(=O)NCCCN3CCCC3=O)CC2)cc2ccccc21,-0.7
COc1ccc(CN(CC(=O)NC2CCCCC2)C(=O)c2ccc(-c3ccccc3)[nH]2)cc1,-32.1
CC(C)N(C)[C@@H]1CCN(Cc2ccoc2)[C@H]1Cc1ccccc1,-2.6
O=c1n(CN2CCOCC2)c2cccnc2n1Cc1ccco1,-6.8
Cc1cc(F)ccc1S(=O)(=O)NCCc1sc(-c2ccc(Cl)cc2)nc1C,361.8
CCn1ccnc1-c1c(-c2ccccc2)ncn1CCN1CCOC1=O,3.9
CCN(CC)C(=O)c1nc(-c2ccc(C)cc2)n2c1CCCCC2,-32.5
Cc1ccc(C(=O)N2CCCn3nnc(CN4CCOCC4)c3C2)cc1C,-29.9
COc1cc(OC)c2c(CN3CCC4(CC3)NC(=O)N(C)C4=O)cn(C)c2c1,-69.9
CC(=O)O[C@H]1C(=O)[C@@]2(C)[C@H]([C@H](OC(=O)c3ccccc3)[C@]3(O)C[C@H](OC(=O)[C@H](O)C(NC(=O)c4ccccc4)c4ccccc4)C(C)=C1C3(C)C)[C@]1(OC(C)=O)CO[C@@H]1C[C@@H]2O (some centres not stated),-95.5*
CCCN(CCC)S(=O)(=O)c1ccc(C(=O)NCCc2ccc(OC)c(OC)c2)cc1,-46.9
CCCNC(=O)N(C)C[C@@H]1Oc2cc(C#C[C@H](C)O)ccc2S(=O)(=O)N([C@@H](C)CO)C[C@H]1C,50.1
COc1ccc(CCn2c(=S)[nH]c3cc(C(F)(F)F)ccc32)cc1OC,-50.9
SMILES,Tgondii IFNg
Nc1ncccc1CN1CCC(Cc2cccc(C(=O)O)c2)C1 (configuration not stated),-4.2
Clc1ncnc2sc(-c3ccccc3)cc12,61.7
CN(C)S(=O)(=O)N1C[C@@H]2CN(Cc3ccoc3)CCO[C@H]2C1,-42.6
Cc1nnsc1CNC(=O)CC1COc2ccc(C(=O)N(C)C)cc2N1C (configuration not stated),-0.5
COc1cc2nnc3c(c(-c4ccccc4)nn3-c3ccccc3)c2cc1OC,6.2
CSc1ccc(CNC(=O)c2cc3cc(S(=O)(=O)N(C)C)ccc3n2Cc2ccncc2)cc1,-28.1
Cc1ccc(-c2nc(CN3CCN(C(=O)Nc4ccc(Cl)cc4)CC3)c(C)o2)cc1,-44.3
Cn1cccc1C(=O)N1CCC2(CC1)COCCN(c1ncccn1)C2,-6.7
Cc1noc(C)c1C(=O)Nc1ccc(Cl)cc1,9.8
Cc1cc(C(F)(F)F)c(C#N)c(SCC(=O)NC(C)C23CC4CC(CC(C4)C2)C3)n1 (configuration not stated),-58.2
C[C@H](CO)N1C[C@H](C)[C@H](CN(C)Cc2ccc(F)cc2)Oc2cc(C#CC(C)(C)O)ccc2S1(=O)=O,274.6
COc1cc(-c2coc3cc(OC)c(OC)c(OC)c3c2=O)cc(OC)c1OC,2.3
Cc1cc(Nc2ccccn2)cc(C2CCCN(S(=O)(=O)c3ccc(F)cc3)C2)n1 (configuration not stated),-65.4
COc1ccc(N(C2CSC2)S(C)(=O)=O)cc1,33.4
COCc1nc2c(o1)CN(C(=O)NCc1cccc(F)c1)C2,-0.8
CCN(Cc1cnc(-c2ccco2)nc1)CC1CCOCC1,4.4
C=CCN1CCN(C(=O)NCc2cccnc2)Cc2ccc(C)nc21,4.1
CCCC(=O)Nc1ccc2c(c1)OC[C@H](C)NC[C@H](C)[C@@H](OC)CN(C)C2=O,49.6
O=c1cc2nn[nH]n2nc1-c1ccccc1,123.6
O=C(c1ccccc1)N1CCN(C(=O)c2ccccc2)CC1,-9.7
Cc1nc(N2CCN(c3ccccc3)CC2)nc2c1C(=O)CC(c1ccccc1F)C2 (configuration not stated),-24.6
Cc1noc(C)c1C(=O)N1CCCC(N(C)C(=O)c2nccc3ccccc23)CC1 (configuration not stated),-28.5
CCn1c(C2CCCN(C(=O)c3cccc4[nH]c(C)nc34)C2)nn(C)c1=O (configuration not stated),9.9
COc1ccc(-c2nc(N3CCN(c4cccc(C(F)(F)F)c4)CC3)c3ccccc3n2)cc1,5.9
O=C1Cc2cc(-c3cccc(-n4cccn4)c3)ccc2N1,-92.9*
SMILES,Tgondii IFNg
COc1cc(CNc2ccc(N3CCOCC3)cc2)ccc1OCc1ccccc1F,-16.9
O=C(COCc1ccccc1)NCc1cnn2ccccc12,-30.1
Cc1noc(CSCC(=O)Nc2ccnn2C(C)C(C)C)n1 (configuration not stated),74.6
Cc1nc2nc[nH]n2c(=O)c1CC(=O)Nc1ccc2c(c1)CN(Cc1ccccc1)C2,-5.5
CCN(CC)CCNc1ccc(CO)c2sc3ccccc3c(=O)c12,-97.0*!
COc1ccc(CCC(=O)N2CCC3(CC2)Nc2ccc(Cl)cc2-n2cccc23)cc1,-97.1*
O=C(Cn1ncc2c(N3CCN(c4ccccn4)CC3)ncnc21)Nc1ccc(Cl)cn1,-82.9*
CCN(CC)c1nc2nonc2nc1Nc1cccc(Br)c1,-112.0*
COc1ccc2c(c1)NC1(CCN(C(=O)Nc3ccccc3OC)CC1)c1cccn1-2,418.2
COc1ccc(-c2nc(CNS(=O)(=O)c3ccc(OC)cc3)c(C)o2)cc1,-0.1
CSCC[C@@H](CO)NC(=O)c1cc(NC(C)=O)ccc1Cl,-2.8
Cc1ccc(NC(=O)c2ccc3ccc(N4CCN(C)CC4)n3c2)cc1C,-73.0*
O=C(NCCc1csc(-c2ccccc2)n1)C1CCN(S(=O)(=O)c2cccc(F)c2)CC1,-0.3
Cc1onc(-c2ccc(Cl)cc2)c1-c1ccnc(SCC(=O)c2ccccc2)n1,-72.4*
COc1ccccc1-c1nc(Cn2nnc(C(=O)Nc3cc(Cl)ccc3C)c2C)c(C)o1,11.7
C[C@H](CO)N1C[C@H](C)[C@@H](CN(C)Cc2ccc(F)cc2)Oc2cc(C#CC(C)(C)O)ccc2S1(=O)=O,-94.8*
Cc1c(-c2ccnc(N)n2)nnn1-c1ccc(Cl)cc1Cl,-109.3*
CCN1c2ccccc2C(=O)NC12CCN(C(=O)c1cccc(C)c1)CC2,-1.3
COCCN1C(=O)CCc2cc(NS(=O)(=O)c3ccc(C(F)(F)F)cc3)ccc21,1.0
CN1C(=O)c2cc(NC(=O)Cc3cccs3)ccc2OC[C@@H]2O[C@H](CC(=O)NCC3CCCCC3)CC[C@@H]21,-77.8*
CN(C)C(=O)c1nc2c(s1)CCCN2c1ncccn1,78.2
COc1cccc(C#Cc2ccc3c(c2)O[C@@H](CN(C)C(=O)CN2CCOCC2)[C@@H](C)CN([C@H](C)CO)S3(=O)=O)c1,-42.0
CC(C)C(=O)OC[C@@]1(N=[N+]=[N-])O[C@@H](n2ccc(N)nc2=O)[C@H](OC(=O)C(C)C)[C@@H]1OC(=O)C(C)C,17.1
CCOC(=O)COc1ccc(Cl)cc1C(=O)OC,-38.0
FC(F)(F)c1oc(-c2ccccc2Cl)cc1-c1nc(-c2cccs2)no1,-3.9
CCn1c(C2CCCN(Cc3ccnn3-c3ccccc3)C2)nn(C)c1=O (configuration not stated),-23.0
